Assay results from PubChem BioAssay (NCATS).
Records with an inconclusive call do not appear. Calls of active or inactive are those of the source. Unless noted, calls follow the shape of the dose curve; as a rule, active = well fitted curve in the direction sought with a large enough effect; inconclusive = small, poorly fitted or top-dose-only effect, or another doubt; inactive = no such curve, though single readings can be large; an effect the other way counts as inactive or inconclusive.

How the values were obtained:
[1] = qHTS assay for small molecule activators of the p53 signaling pathway (AID 651743; active = well fitted activation curve with a large enough effect in the signal ratio, not every such curve was filed as active; the % refers to the signal ratio; also: % of control where 0% means no effect); conditions: HCT-116 p53RE-bla, beta-lactamase FRET ratio, 16 h; active compounds read high
How it was run: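 p53RE-bla HCT-116 cells with a stably integrated beta-lactamase reporter under p53 response elements were plated, rested 5 hours at 37 C/5% CO2, then exposed to compounds in DMSO for 16 hours at 37 C. LiveBLAzer B/G FRET substrate was read after 2 hours at room temperature.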

[2] = qHTS assay for environmental chemicals that activate the Aryl hydrocarbon Receptor (AhR) signaling pathway (AID 651777); conditions: 1A2-DRE human hepatoma cells, luciferase, 24 h; active compounds read high; also: % of control where 0% means no effect; nearly all actives have a fitted effect of over 15% in size
How it was run: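 Quantitative HTS in stably transfected human liver-derived cells whose luciferase gene sits downstream of the CYP1A2 promoter and dioxin response element. After 24 hr exposure at 37 C, One-Glo luminescence was measured.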

[3] = biological target: Peroxisome proliferator-activated receptor alpha (Homo sapiens) (UniProt Q07869); assay: qHTS assay for small molecule agonists of the peroxisome proliferator-activated receptor alpha (PPARalpha) signaling pathway (AID 651778); conditions: PathHunter PPARalpha complementation, chemiluminescence, 6 h; max response: active compounds read high; also: potency is read from the fitted curve at half-maximal effect; as to max response: % of control where 0% means no effect
Sequence of Peroxisome proliferator-activated receptor alpha (Homo sapiens) (Q07869 whole entry, looked up): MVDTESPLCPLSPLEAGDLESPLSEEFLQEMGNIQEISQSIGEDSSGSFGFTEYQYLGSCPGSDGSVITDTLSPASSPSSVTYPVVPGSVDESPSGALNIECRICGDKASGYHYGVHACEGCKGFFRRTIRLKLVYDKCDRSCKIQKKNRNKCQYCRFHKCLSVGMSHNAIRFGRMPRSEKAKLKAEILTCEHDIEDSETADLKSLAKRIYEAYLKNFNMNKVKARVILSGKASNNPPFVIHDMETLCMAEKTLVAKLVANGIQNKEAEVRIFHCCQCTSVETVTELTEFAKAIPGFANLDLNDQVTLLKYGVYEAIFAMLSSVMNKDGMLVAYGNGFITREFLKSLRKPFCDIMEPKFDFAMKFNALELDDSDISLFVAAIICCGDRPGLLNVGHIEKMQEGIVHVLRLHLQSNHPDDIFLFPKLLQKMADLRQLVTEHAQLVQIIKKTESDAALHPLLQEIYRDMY
How it was run: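 Cells plated at 2,000/well and held overnight at 37 C, 5% CO2, then compound added by pin tool for 6 hr; after PathHunter detection reagent and 60 min at room temperature, chemiluminescence from enzyme complementation was read.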

[4] = qHTS assay for small molecule agonists of the antioxidant response element (ARE) signaling pathway measured by Nrf2-dependant transcriptional activity (AID 720636; active = well fitted curve in the direction sought with a large enough effect in the repeat runs; an effect the other way counts as inactive or inconclusive; also: % of control where 0% means no effect); conditions: ARE-luc HepG2, Nrf2 luciferase reporter, 16 h; series mostly up to 92.4 µM
How it was run: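 Quantitative HTS format in HepG2 cells stably expressing an ARE-luciferase reporter; 16 hr compound treatment at 37 C, luciferase signal detected with ONE-Glo.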

[5] = biological target: Tyrosine-protein kinase Yes (Homo sapiens) (UniProt P07947); assay: qHTS for small molecule inhibitors of Yes1 kinase: Primary Screen (AID 686947); conditions: Yes1 kinase biochemical qHTS inhibition; series mostly up to 76.9 µM; also: nearly all actives have a fitted effect of over 60% in size; also: potency is read from the fitted curve at half-maximal effect
Sequence of Tyrosine-protein kinase Yes (Homo sapiens) (P07947 whole entry, looked up): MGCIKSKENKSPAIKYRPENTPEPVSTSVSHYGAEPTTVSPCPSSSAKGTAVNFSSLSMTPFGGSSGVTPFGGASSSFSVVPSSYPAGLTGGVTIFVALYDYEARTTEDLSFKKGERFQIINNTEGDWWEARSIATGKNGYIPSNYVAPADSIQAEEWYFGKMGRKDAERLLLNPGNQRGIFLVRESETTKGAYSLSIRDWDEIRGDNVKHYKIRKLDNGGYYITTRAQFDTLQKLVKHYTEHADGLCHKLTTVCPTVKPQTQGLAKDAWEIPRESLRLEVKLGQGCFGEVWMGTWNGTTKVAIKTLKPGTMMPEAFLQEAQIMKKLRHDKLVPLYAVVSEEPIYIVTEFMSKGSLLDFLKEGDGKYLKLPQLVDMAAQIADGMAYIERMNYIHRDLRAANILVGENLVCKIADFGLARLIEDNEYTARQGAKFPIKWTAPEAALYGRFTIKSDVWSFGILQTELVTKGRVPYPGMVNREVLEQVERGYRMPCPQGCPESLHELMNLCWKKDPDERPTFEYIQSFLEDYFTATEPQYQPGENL
How it was run: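 ADP-Glo luminescence readout; final 4 nM Yes1, 0.1 mM ATP, 0.3 mg/mL poly(E4Y), Tris pH 7.5, MgCl2, DTT, Brij-35. 20 min compound preincubation, 60 min reaction at RT. Normalized to DMSO wells with and without enzyme.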

[6] = qHTS for small molecule inhibitors of Yes1 kinase: Counter Assay (AID 686950); conditions: series mostly up to 76.9 µM;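 also: no kinase present so only ADP-Glo detection of a fixed ADP amount is tested; luminescence from ADP-Glo reporting ADP in a fixed ATP and ADP mixture; 0% = DMSO wells with ATP plus ADP and -100% = ATP-only wells without ADP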
How it was run: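 Enzyme-free ADP-Glo interference check: compounds were preincubated 20 min in buffer, then an ATP/ADP mix (0.08 mM ATP, 0.02 mM ADP final) was added for 60 min at room temperature before two-step ADP-Glo luminescence detection.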

[7] = qHTS assay for small molecule agonists of the antioxidant response element (ARE) signaling pathway measured by Nrf2-dependant transcriptional activity - cell viability counter screen (AID 720653; active = well fitted curve in the direction sought with a large enough effect in the repeat runs; an effect the other way counts as inactive or inconclusive; also: % is scaled to controls: 0 for no effect and ±100 for the full control effect); conditions: ARE-bla HepG2 viability, CellTiter-Glo ATP luminescence, 16 h; active compounds read low
How it was run: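 ARE-bla HepG2 cells (2,000/well) rested 5 hrs at 37C/5% CO2, then exposed to compounds in DMSO for 16 hrs. Viability was read in the same wells as intracellular ATP by luminescence, 30 min at room temperature after reagent addition.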

[8] = qHTS for compounds that reverse cellular toxicity of Amyloid beta (A-beta) peptide in yeast: LOPAC Validation Assay (AID 720559); conditions: yeast expressing A-beta; series mostly up to 46.1 µM;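 also: plate controls were DMSO for no effect and equimolar ferric chloride plus clioquinol rescue for full effect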
How it was run: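 Rescue of A-beta toxicity was scored as yeast growth by 600 nm absorbance after 48 hr at 30 C with compound. Normalization used DMSO (negative) and equimolar ferric chloride plus clioquinol (positive).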

[9] = qHTS for Activators of Parkin Expression: LOPAC Validation Assay (NLuc Reporter) (AID 720572;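 also: 0% = DMSO and 100% = positive control compound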); conditions: Parkin promoter NanoLuc reporter cells, luminescence, percent of positive control, DMSO as zero; series mostly up to 46.1 µM
How it was run: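 Neuronal line stably carrying a FLuc/NLuc coincidence reporter under the Parkin promoter, seeded 24 h, then dosed in 7-point series for 24 h at 37 C. NLuc luminescence read after FLuc; normalized to DMSO and positive control (100%).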

[10] = qHTS for Activators of Parkin Expression: LOPAC Validation Assay (FLuc Reporter) (AID 720573;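 also: 0% = DMSO and 100% = positive control compounds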); conditions: Cell line, PRKN promoter firefly luciferase reporter, vehicle wells = 0, positive control = 100%; series mostly up to 46.1 µM
How it was run: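 FLuc signal from Parkin-promoter coincidence reporter neuronal cells, normalized to DMSO and positive control (100%). Cells (1,500/well) pre-incubated 24 h, then exposed to LOPAC compounds in 7-point dose response for 24 h at 37 C, 5% CO2.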

[11] = biological target: T1, Hexokinase-4 (Homo sapiens) + Glucokinase regulatory protein (Homo sapiens) (UniProt P35557+Q14397); assay: qHTS assay for inhibitors of recombinant human GCK-GKRP interaction: Diaphorase-coupled assay (AID 743205); conditions: G6PDH/diaphorase resorufin fluorescence; series mostly up to 57.5 µM
T1 sequence (P35557 whole entry, looked up): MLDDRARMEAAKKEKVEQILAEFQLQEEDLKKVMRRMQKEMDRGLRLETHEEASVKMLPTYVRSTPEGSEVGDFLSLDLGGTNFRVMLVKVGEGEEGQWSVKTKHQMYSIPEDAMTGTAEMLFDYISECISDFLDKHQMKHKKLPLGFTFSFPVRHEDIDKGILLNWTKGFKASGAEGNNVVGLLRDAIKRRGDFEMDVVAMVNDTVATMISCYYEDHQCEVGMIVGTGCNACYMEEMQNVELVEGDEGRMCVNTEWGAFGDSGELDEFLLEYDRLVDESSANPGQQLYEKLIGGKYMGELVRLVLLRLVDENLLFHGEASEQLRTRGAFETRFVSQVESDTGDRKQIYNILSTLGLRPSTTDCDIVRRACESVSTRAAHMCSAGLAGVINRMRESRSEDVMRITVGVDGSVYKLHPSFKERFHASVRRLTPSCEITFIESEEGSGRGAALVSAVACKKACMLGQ
T1 sequence (Q14397 whole entry, looked up): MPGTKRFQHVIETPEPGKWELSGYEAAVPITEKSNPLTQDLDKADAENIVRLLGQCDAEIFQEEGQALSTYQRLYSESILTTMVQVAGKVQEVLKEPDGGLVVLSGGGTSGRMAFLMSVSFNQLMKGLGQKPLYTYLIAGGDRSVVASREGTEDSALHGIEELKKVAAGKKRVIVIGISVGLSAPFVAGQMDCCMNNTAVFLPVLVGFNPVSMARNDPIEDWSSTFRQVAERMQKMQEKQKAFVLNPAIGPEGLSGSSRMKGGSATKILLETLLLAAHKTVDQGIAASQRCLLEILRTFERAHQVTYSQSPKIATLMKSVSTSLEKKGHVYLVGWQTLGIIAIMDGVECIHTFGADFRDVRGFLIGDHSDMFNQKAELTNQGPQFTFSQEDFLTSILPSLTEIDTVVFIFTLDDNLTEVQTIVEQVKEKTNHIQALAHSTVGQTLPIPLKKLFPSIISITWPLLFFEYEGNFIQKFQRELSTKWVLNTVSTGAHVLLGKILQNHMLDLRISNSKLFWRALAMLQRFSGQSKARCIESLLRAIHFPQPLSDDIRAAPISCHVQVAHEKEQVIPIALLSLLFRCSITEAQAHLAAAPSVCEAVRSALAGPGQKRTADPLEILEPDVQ
How it was run: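 A kinetic fluorescence read (Ex 525/Em 590 nm, every minute for 30 minutes) tracked resorufin from a G6PDH-diaphorase coupled GCK reaction. It contained 10 nM GST-GCK, 10 nM FLAG-GKRP, 5 mM glucose, 0.4 mM ATP in Hepes pH 7.6. Normalized to with/without-enzyme DMSO controls.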

[12] = biological target: T1, Hexokinase-4 (Homo sapiens) + Glucokinase regulatory protein (Homo sapiens); assay: qHTS assay for inhibitors of recombinant human GCK-GKRP interaction: ADP-Glo assay (AID 743206); conditions: ADP-Glo luminescence, 60 min, 0% = vehicle-only wells with enzyme present; series mostly up to 76.9 µM;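 also: plate controls were DMSO plus enzyme for no effect and no enzyme for full effect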
How it was run: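 GST-GCK and FLAG-GKRP (15 nM each in the dispensed mix, with 2 uM S6P) react with 0.4 mM ATP and 5 mM glucose (final) in Hepes pH 7.6 for 60 min at room temperature. ADP is measured by ADP-Glo luminescence.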

[13] = biological target: T1, Hexokinase-4 (Homo sapiens) + Glucokinase regulatory protein (Homo sapiens); assay: qHTS assay for inhibitors of recombinant human GCK-GKRP interaction: HTRF assay (AID 743207); conditions: recombinant GCK-GKRP HTRF binding, 60 min, with sorbitol-6-phosphate; series mostly up to 57.5 µM;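 also: 0% = DMSO with GCK present and -100% = DMSO wells lacking GCK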
How it was run: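 After 60 min equilibration at room temperature with anti-FLAG XL665 and anti-GST antibodies, FRET ratio (665/615 nm, excitation 320 nm) was read. Proteins: GST-GCK and FLAG-GKRP, each 5 nM, plus 2 uM S6P, pH 7.1 buffer; GCK-free wells define minimum signal.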

[14] = biological target: Arylsulfatase A (Homo sapiens) (UniProt P15289); assay: qHTS screen for enhancers of Arylsulfatase A (ASA1): LOPAC Validation Assay (AID 720538); conditions: ASA enzyme activity, LOPAC qHTS enhancer assay; series mostly up to 57.5 µM
Sequence of Arylsulfatase A (Homo sapiens) (P15289 whole entry, looked up): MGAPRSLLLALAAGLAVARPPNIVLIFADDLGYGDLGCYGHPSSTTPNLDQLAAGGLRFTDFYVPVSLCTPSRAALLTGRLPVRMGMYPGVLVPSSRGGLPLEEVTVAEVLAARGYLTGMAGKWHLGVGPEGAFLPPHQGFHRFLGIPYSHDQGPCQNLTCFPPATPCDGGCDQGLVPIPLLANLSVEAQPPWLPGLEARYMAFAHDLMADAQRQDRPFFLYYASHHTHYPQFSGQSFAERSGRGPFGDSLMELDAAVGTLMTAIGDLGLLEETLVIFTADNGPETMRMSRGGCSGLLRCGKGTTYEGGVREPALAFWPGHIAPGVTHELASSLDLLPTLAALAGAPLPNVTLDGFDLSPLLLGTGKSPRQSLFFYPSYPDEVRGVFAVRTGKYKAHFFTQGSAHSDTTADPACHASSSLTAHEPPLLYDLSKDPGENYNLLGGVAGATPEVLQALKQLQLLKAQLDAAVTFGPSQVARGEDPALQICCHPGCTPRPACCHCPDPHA
How it was run: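 Enhancer assay in patient-derived MLD fibroblasts carrying ASA-I179S: 48 h compound exposure at 37 C, then 14 h room-temperature pNCS turnover (0.5 mM final) in lysis buffer. Read by fluorescence at 525/598 nm after NaOH stop.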

[15] = qHTS assay for small molecule activators of the nuclear factor-kappa B (NF-kB) signaling pathway (AID 651749; active = well fitted activation curve with a large enough effect in the signal ratio; the % refers to the signal ratio; also: % of control where 0% means no effect); conditions: NF-kB-bla ME-180 cells, beta-lactamase FRET ratio, 16 h; active compounds read high
How it was run: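 ME-180 cells stably carrying a beta-lactamase reporter under an NF-kB response element were exposed to compound or DMSO vehicle for 16 hr at 37C, 5% CO2. Pathway activation was read by FRET, since reporter expression disrupts FRET.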

[16] = qHTS assay for small molecule agonists of the antioxidant response element (ARE) signaling pathway (AID 651741; active = well fitted activation curve with a large enough effect in the signal ratio; the % refers to the signal ratio; also: potency is read from the fitted curve at half-maximal effect); conditions: HepG2 ARE-bla reporter, beta-lactamase FRET ratio, 16 h
How it was run: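 ARE-bla HepG2 cells (beta-lactamase reporter under ARE control) were plated at 2,000 cells/well, preincubated 5 h at 37 C/5% CO2, then treated with DMSO-dissolved compounds for 16 h at 37 C; LiveBLAzer B/G FRET substrate added, fluorescence read after 2 h at room temperature.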

[17] = biological target: Tumor necrosis factor (Homo sapiens) (UniProt P01375); assay: qHTS assay to identify small molecules that stimulate Tumor Necrosis Factor-alpha (TNF-alpha) secretion (AID 651757; active = well fitted curve in the direction sought with a large enough effect in the signal ratio; the % refers to the signal ratio; also: 0% is about no effect); conditions: Human cells, HTRF 665/615 ratio; series mostly up to 92.2 µM
Sequence of Tumor necrosis factor (Homo sapiens) (P01375 whole entry, looked up): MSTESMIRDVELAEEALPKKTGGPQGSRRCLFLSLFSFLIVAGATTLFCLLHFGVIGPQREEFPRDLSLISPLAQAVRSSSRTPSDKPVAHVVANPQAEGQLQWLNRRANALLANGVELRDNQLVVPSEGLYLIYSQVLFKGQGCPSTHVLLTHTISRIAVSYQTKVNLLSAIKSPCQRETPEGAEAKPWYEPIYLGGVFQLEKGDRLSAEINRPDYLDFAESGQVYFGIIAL
How it was run: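 THP-1 cells were exposed to compounds for 17 hrs at 37 C, after which secreted TNF-alpha was measured by homogeneous HTRF (TR-FRET) using cryptate- and XL665-labeled anti-TNF-alpha antibodies, read after 3 hr at room temperature.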

[18] = qHTS assay to identify small molecules that stimulate interleukin-8 (IL-8) secretion (AID 651758; active = well fitted activation curve with a large enough effect in the signal ratio; the % refers to the signal ratio; also: 0% is about no effect); conditions: HTRF ratio (665/615); series mostly up to 92.2 µM
How it was run: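 THP-1, 2000 cells/well; cpd 16 h, 37 C; add cryptate + XL665 anti-IL-8 Abs; RT 1-3 h; TR-FRET read.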

[19] = biological target: Nuclear receptor ROR-gamma (Homo sapiens) (UniProt P51449); assay: qHTS assay for small molecule antagonists of the retinoid-related orphan receptor gamma (ROR-gamma) signaling pathway (AID 651802); conditions: ROR-gamma antagonist cell reporter assay; series mostly up to 92.2 µM; also: % is scaled to controls: 0 for no effect and ±100 for the full control effect; nearly all actives have a fitted effect of over 60% in size
Sequence of Nuclear receptor ROR-gamma (Homo sapiens) (P51449 whole entry, looked up): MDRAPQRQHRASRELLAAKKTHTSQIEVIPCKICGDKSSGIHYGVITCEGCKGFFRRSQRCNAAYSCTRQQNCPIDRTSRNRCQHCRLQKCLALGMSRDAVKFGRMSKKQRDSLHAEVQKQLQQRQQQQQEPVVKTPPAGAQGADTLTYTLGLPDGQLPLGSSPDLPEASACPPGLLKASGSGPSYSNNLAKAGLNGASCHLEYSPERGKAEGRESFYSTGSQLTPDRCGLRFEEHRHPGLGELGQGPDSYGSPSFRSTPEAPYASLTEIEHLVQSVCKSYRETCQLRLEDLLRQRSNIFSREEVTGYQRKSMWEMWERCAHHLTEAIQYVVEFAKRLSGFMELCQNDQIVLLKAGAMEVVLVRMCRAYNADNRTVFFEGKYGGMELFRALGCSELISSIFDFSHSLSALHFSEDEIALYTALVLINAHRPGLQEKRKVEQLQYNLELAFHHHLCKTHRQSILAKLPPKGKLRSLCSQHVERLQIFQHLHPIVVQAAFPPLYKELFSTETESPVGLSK
How it was run: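 CHO cells carrying TET-inducible ROR-gamma and an ROR response element–luciferase reporter were exposed to compound, then induced with doxycycline. After 16hr at 37C, luminescence was read; lower signal indicates antagonism.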

[20] = qHTS assay for small molecule antagonists of the retinoid-related orphan receptor gamma (ROR-gamma) signaling pathway - cell viability counter screen (AID 720652; active = well fitted curve in the direction sought with a large enough effect in the repeat runs; an effect the other way counts as inactive or inconclusive;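 also: compound exposure lasted 16 hr before ATP read; % is scaled to controls: 0 for no effect and ±100 for the full control effect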); conditions: RORgamma reporter cell line viability counter screen; series mostly up to 92.2 µM
How it was run: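 Counter screen in CHO cells carrying TET-inducible ROR-gamma and an ROR response element-luciferase reporter; cells plated 5 hr, compound pinned, doxycycline added, then 16 hr at 37 C. Viability read as intracellular ATP by CellTiter-Glo luminescence.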

CC(C=CC1=C(C)CCCC1(C)C)=CC=CC(C)=CC(=O)Nc1ccc(O)cc1
inactive: activation [1] 0.252% | activation [2] -5.07% | outcome [4]
active: Potency [3] 8.91 µM

COc1cc(C)c(Sc2cnc(NC(=O)c3ccc(CNC(C)C(C)(C)C)cc3)s2)cc1C(=O)N1CCN(C(C)=O)CC1 (configuration not stated)
inactive: outcome [6]
active: Potency [5] 0.0547 µM

Cn1c(Nc2ccc(C(F)(F)F)cc2)nc2cc(Oc3ccnc(-c4ncc(C(F)(F)F)[nH]4)c3)ccc21
inactive: outcome [6]

N#Cc1ccc(COC[C@H]2O[C@@H](n3c(NCc4ccc(Cl)c(Cl)c4)nc4c(N)ncnc43)[C@@H](O)[C@@H]2O)cc1
inactive: outcome [6]
active: Potency [5] 0.487 µM

COc1cc2c(cc1OC)[C@@H]1C(=O)c3ccc4c(c3O[C@@H]1CO2)C=CC(C)(C)O4
inactive: Potency [5] | outcome [6]

O=C1c2cccc(O)c2C(=O)c2c(O)cc(CO)cc21
inactive: activation [1] 6.22% | activation [2] 2.38% | max response [3] -2.01% | max response [7] 1.52%

C=CCNC1=C2C[C@@H](C)C[C@H](OC)[C@@H](O)[C@@H](C)C=C(C)[C@H](OC(N)=O)[C@@H](OC)C=CC=C(C)C(=O)NC(=CC1=O)C2=O
inactive: Potency [5] | outcome [6]

COc1ccc2cc([S+]([O-])Cc3ncc(C)c(OC)c3C)nc2c1
inactive: outcome [8] | outcome [9] | outcome [10] | outcome [11] | outcome [12] | outcome [13]

CN[C@H](CC(C)C)C(=O)N[C@H]1C(=O)N[C@@H](CC(N)=O)C(=O)N[C@@H]2C(=O)N[C@H]3C(=O)N[C@H](C(=O)N[C@H](C(=O)O)c4cc(O)cc(O)c4-c4cc3ccc4O)[C@H](O)c3ccc(c(Cl)c3)Oc3cc2cc(c3O[C@@H]2O[C@H](CO)[C@@H](O)[C@H](O)[C@@H]2O[C@H]2C[C@](C)(N)[C@H](O)[C@H](C)O2)Oc2ccc(cc2Cl)[C@H]1O
inactive: outcome [14] | outcome [8] | outcome [9] | outcome [10] | outcome [11] | outcome [12] | outcome [13]

N#Cc1cc(NC(=O)Nc2nnc(-c3ccncc3)s2)ccc1-c1cn[nH]c1
inactive: outcome [6]

OC[C@@H](O)[C@@H](O)[C@H](O)[C@@H](O)CO
inactive: activation [1] -2.74% | activation [15] -0.0055% | activation [2] 0.287% | max response [3] -1.39% | outcome [4] | max response [7] 2.04%

C[C@]12CC[C@@H]3c4ccc(O)cc4CC[C@H]3[C@H]1CC[C@H]2O
inactive: activation [1] 13.4% | activation [2] 2.62% | max response [3] -1.17% | outcome [4] | max response [7] -1.4%

N#Cc1c(NC(=O)c2cccc3ccccc23)sc2c1CCCC2
inactive: Potency [5] | outcome [6]

O=c1[nH]c(=O)n([C@H]2C[C@@H](O)[C@@H](CO)O2)cc1C=CBr
inactive: outcome [14] | outcome [8] | outcome [9] | outcome [10] | outcome [11] | outcome [12] | outcome [13]

Cc1cc(O)c2c(c1)C(=O)c1cccc(O)c1C2=O
inactive: activation [1] -1.77% | activation [15] -0.078% | outcome [17] | outcome [18] | activation [2] 0.266% | max response [3] -1.41% | outcome [19] | outcome [4] | outcome [20] | max response [7] -8.79%
active: Potency [16] 26.6 µM
